# Laboratory results: PubChem BioAssay (NCATS)
# Unmarked numbers belong to inactive results. Inconclusive results are not listed. Activity calls are given as the source filed them. Unless noted, the call rests on the fitted dose curve; in most records, active means well fitted curve in either direction with a large enough effect (not every such curve was filed as active); inconclusive means small, poorly fitted or top-dose-only effect, or another doubt; inactive means flat fitted curve, though single readings scatter.
# Columns and labels:
# [1] = AP1 Signaling Pathway (AID 357); conditions: ME-180 AP-1-bla reporter, EGF-induced, beta-lactamase ratio, 5 h; at 17.2 µM (top of the series) unless noted;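 further: ME-180 reporter cells stimulated with EGF at its EC50 level; on the % scale 0 is the no-effect control and ±100 the full control effect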
# Outline: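 Modulation of EGF-driven AP-1 transcription was assessed with a beta-lactamase reporter in ME-180 cells. Compound and EC50 EGF were co-incubated 5 hours at 37 °C before 2.5-hour CCF4 loading at room temperature and dual-emission reading.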
# [2] = NFAT Signaling Pathway (AID 444); conditions: Jurkat NFAT-bla M1, carbachol, beta-lactamase ratio, 5 h; at 17.2 µM (top of the series) unless noted;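 further: carbachol stimulus at about its EC50 of 1 µM final; on the % scale 0 is the no-effect control and ±100 the full control effect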
# Outline: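 Jurkat cells with NFAT-driven β-lactamase reporter and co-expressed M1 receptor, stimulated with carbachol (final 1 uM, ~EC50), compound titration, 5 h at 37 °C. CCF4 loaded 1 h at RT; 460/530 nm ratio gave %activity and AC50.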
# [3] = target: Glucocorticoid receptor (Homo sapiens) (UniProt P04150); assay: GR-GFP Redistribution (AID 450;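 active means compounds whose dose series gives a full or clear partial fitted curve of increased nuclear translocation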; further: potency means the concentration at half of the fitted maximal effect)
# Sequence of Glucocorticoid receptor (Homo sapiens) (P04150 whole entry, looked up): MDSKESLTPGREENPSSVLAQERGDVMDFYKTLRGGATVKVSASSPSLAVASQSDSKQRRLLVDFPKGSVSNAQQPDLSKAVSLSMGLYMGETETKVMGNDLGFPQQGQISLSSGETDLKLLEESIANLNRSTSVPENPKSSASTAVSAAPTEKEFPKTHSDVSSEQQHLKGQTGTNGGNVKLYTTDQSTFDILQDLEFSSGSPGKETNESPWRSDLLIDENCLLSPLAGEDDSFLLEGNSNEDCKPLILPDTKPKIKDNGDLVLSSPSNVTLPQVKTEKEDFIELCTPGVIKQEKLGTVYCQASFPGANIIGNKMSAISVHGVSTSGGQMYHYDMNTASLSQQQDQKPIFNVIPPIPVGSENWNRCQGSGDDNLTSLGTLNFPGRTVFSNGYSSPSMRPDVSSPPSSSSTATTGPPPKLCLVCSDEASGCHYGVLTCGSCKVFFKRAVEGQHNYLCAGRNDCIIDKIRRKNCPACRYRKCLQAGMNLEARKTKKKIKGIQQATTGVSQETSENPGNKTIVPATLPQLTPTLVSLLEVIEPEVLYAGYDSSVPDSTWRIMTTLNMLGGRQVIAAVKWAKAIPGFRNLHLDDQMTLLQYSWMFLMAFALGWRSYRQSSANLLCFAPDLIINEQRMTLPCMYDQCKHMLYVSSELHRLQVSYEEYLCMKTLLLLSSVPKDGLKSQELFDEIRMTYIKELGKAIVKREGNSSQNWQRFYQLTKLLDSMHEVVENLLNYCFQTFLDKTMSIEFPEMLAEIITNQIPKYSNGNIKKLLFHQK
# [4] = Stat Signaling Pathway (AID 446); conditions: ME-180 SIE beta-lactamase reporter, IL-6 stimulated, 5 h; at 17.2 µM (top of the series) unless noted;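 further: ME-180 cervical cancer cells given 40 pM IL-6 alongside compound; SIE-controlled beta-lactamase reporter measured as 460/530 nm FRET emission ratio; on the % scale 0 is the no-effect control and ±100 the full control effect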
# Outline: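 FRET read-out (405 nm excitation, 460/530 nm emission) of a beta-lactamase reporter under a STAT-inducible element in ME-180 cervical carcinoma cells. Cells with compound receive 40 pM IL-6 for 5 h. Values are normalised to AC90 stimulation and AC90 JAK-inhibitor controls.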
# [5] = qHTS Assay for Identification of Small Molecule Agonists for Hypoxia Response Element Signaling Pathway (AID 914; active means well fitted activation curve with a large enough effect in the signal ratio, with a control signal flat, not every such curve was filed as active; the % refers to the signal ratio; further: % of control where 0% means no effect); conditions: ME-180 (cervical carcinoma) HRE-bla reporter, beta-lactamase ratio, CoCl2, 17 h; activation: stronger effect = higher value
# Outline: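 HRE-bla ME-180 cells with beta-lactamase reporter under hypoxia response element, compounds with EC50 CoCl2 for 17 hours at 37 C. CCF4 substrate, 460nm/530nm emission ratio gave %Activity; AC50 from titration series.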
# [6] = target: Mitogen-activated protein kinase 10 (Mus musculus) (UniProt Q61831); assay: JNK3 AlphaScreen Assay (AID 530);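 further: kinase came from lysate of stimulated human HepG2 cells; signal reports phosphorylation of biotinylated GST-cJun 1-79 at Ser73 with 10 µM ATP; on the % scale 0 is the no-effect control and ±100 the full control effect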
# Outline: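 HepG2 lysate (IL-1b/TNFa pre-activated) + biotin-GST-cJun 1-79 + anti-pSer73 cJun; cpd titration, 15 min RT; ATP 10 uM start; Tris pH 7.6, MgCl2, DTT, vanadate; beads in EDTA buffer; AlphaScreen.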
# [7] = target: 3',5'-cyclic-AMP phosphodiesterase 4B (Homo sapiens) (UniProt Q07343); assay: qHTS Assay for Inhibitors of PDE-IV (AID 607; active means well fitted activation curve with a large enough effect in the main read-out, with a control signal flat, not every such curve was filed as active; further: % of control where 0% means no effect)
# Sequence of 3',5'-cyclic-AMP phosphodiesterase 4B (Homo sapiens) (Q07343 whole entry, looked up): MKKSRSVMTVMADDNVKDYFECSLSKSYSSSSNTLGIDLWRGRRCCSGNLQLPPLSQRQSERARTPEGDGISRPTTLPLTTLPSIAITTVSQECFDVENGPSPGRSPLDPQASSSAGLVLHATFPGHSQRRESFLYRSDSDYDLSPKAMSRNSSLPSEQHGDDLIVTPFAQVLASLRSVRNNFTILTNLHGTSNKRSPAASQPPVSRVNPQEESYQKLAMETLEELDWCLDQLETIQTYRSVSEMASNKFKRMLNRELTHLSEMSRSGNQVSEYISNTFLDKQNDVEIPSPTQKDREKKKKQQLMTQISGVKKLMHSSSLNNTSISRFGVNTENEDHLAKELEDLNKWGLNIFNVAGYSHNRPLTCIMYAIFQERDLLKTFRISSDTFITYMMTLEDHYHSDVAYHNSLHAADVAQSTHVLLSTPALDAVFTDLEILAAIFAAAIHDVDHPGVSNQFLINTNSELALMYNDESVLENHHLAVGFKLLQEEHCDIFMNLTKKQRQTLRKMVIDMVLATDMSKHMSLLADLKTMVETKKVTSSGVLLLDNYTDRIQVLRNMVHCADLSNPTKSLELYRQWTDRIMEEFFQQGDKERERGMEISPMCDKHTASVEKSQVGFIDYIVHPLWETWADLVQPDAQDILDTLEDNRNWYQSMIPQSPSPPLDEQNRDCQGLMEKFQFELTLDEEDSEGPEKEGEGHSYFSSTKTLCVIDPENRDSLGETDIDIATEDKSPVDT
# Outline: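 Cell-based read-out of cAMP via a modified cyclic nucleotide-gated channel and membrane potential dye (535/590 nm) in HEK293 cells expressing PDE4 endogenously. Compounds tested up to 22.9 uM final; 100 uM RO 20-1724 reference.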
# [8] = target: Ubiquitin carboxyl-terminal hydrolase 1 (Homo sapiens) (UniProt O94782); assay: Inhibitors of USP1/UAF1: Pilot qHTS (AID 504865; active means well fitted inhibition curve with a large enough effect;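 further: rhodamine fluorescence freed from ubiquitin-rhodamine substrate followed over time; top concentration of the series differs between compounds; on the % scale 0 is the no-effect control and ±100 the full control effect; nearly all actives have a fitted effect of over 35% in size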)
# Sequence of Ubiquitin carboxyl-terminal hydrolase 1 (Homo sapiens) (O94782 whole entry, looked up): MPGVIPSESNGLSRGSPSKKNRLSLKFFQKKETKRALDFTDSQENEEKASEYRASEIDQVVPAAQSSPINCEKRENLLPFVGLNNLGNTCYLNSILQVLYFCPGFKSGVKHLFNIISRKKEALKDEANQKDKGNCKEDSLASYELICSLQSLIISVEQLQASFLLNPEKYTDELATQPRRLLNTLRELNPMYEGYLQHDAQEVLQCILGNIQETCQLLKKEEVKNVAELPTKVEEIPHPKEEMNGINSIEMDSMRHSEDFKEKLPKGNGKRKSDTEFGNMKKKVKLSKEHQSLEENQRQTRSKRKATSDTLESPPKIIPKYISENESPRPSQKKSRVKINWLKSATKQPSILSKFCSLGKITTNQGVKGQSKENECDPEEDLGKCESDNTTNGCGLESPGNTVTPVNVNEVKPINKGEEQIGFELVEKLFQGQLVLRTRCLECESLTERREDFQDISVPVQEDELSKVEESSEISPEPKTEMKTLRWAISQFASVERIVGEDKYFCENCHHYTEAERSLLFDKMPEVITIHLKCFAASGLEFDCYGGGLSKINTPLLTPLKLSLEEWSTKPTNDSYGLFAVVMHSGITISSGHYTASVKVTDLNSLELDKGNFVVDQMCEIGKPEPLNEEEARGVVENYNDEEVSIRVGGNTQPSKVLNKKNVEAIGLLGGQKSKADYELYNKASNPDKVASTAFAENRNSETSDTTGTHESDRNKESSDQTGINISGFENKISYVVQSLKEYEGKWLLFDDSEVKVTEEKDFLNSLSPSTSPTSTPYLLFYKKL
# Outline: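 Enzyme-free wells gave the negative control, while test wells held 1nM USP1/UAF1 preincubated with compound for 15 min at room temperature. Ub-Rho at 150nM final started the reaction, and fluorescence at 480/540 nm was recorded kinetically.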
smiles,measurement,setting,value
CC1(C)Cc2c(C#N)c(NCCc3ccccc3)nc(-c3ccco3)c2CO1,"activity change, negative = inhibition",[1],14.4%
same,"activity change, negative = inhibition",[2],80.9% [activator] (active)
same,Potency,[3],> 20.6 µM
CCOC(=O)C(C(=O)OCC)N(C#N)c1nc(SC)nc(N(C)C)n1,"activity change, negative = inhibition",[1],-8.06%
same,"activity change, negative = inhibition",[2],-23.5%
same,"activity, negative = inhibition",[4],-8.92%
same,activation,[5],-11.1%
CCOC(=O)C1=C(N)n2c(s/c(=C\c3cccnc3)c2=O)=C(C(=O)OC)C1c1cccnc1 (stereo unspecified),"activity change, negative = inhibition",[1],-8.91%
same,"activity change, negative = inhibition",[2],23.6%
same,Potency,[3],> 20.6 µM
ClC(Br)=C(n1cnc2ccccc21)n1cnc2ccccc21,"activity change, negative = inhibition",[1],-25.5%
same,"activity change, negative = inhibition",[2],-11.4%
same,Potency,[3],> 20.6 µM
CC(C)(C)n1nnc(CCc2nnn(C(C)(C)C)n2)n1,"activity change, negative = inhibition",[1],1.01%
same,"activity change, negative = inhibition",[2],-17.9%
same,Potency,[3],> 20.6 µM
COc1ccccc1C(=O)N1CCN(Cc2ccc3c(c2)OCO3)CC1,"activity change, negative = inhibition",[1],-11.7%
same,"activity change, negative = inhibition",[2],-10.5%
same,Potency,[3],> 20.6 µM
CCCOC(=O)CSC1=C(C#N)C(c2ccc3c(c2)OCO3)CC(=O)N1 (stereo unspecified),"activity change, negative = inhibition",[1],-0.809%
same,"activity change, negative = inhibition",[2],11.1%
same,"activity, negative = inhibition",[4],1.94%
same,Potency,[3],> 20.6 µM
same,activation,[5],-15.4%
O=C(NC[C@@H]1CCCCN1)c1cc(OCC(F)(F)F)ccc1OCC(F)(F)F,"activity change, negative = inhibition",[1],-1.96%
same,"activity change, negative = inhibition",[2],-7.71%
same,"activity, negative = inhibition",[4],4.72%
same,Potency,[6],inactive
same,Potency,[7],inactive
same,Potency,[8],inactive
COc1ccc2c(c1)c(C(=O)CN1CCOCC1)c(C)n2C,"activity change, negative = inhibition",[1],12%
same,"activity change, negative = inhibition",[2],0.787%
same,"activity, negative = inhibition",[4],10.6%
same,Potency,[3],> 20.6 µM
same,activation,[5],8.25%
Cc1nn(-c2cccc(Cl)c2)c2c1C(c1ccncc1)C(C#N)=C(N)O2 (stereo unspecified),"activity change, negative = inhibition",[1],17.6%
same,"activity change, negative = inhibition",[2],-16.8%
same,Potency,[3],> 20.6 µM
CC(C)(C)OC(=O)N1CC=C2C(C#N)=C(N)C(C#N)(C#N)[C@H](c3cccnc3)[C@H]2C1,"activity change, negative = inhibition",[1],3.85%
same,"activity change, negative = inhibition",[2],4.36%
same,Potency,[3],> 20.6 µM
COc1ccc(C2C(C(C)=O)=C(O)C(=O)N2c2nccs2)cc1OC (stereo unspecified),"activity change, negative = inhibition",[1],-6.01%
same,"activity change, negative = inhibition",[2],21.8%
same,"activity, negative = inhibition",[4],3.64%
same,Potency,[3],> 20.6 µM
same,activation,[5],-13.7%
